Each structure is given as a SMILES string. Hit rate of the full screen: of about 350,000 compounds, about 31,000 (8.9%) were called active. About 15% were inconclusive and are not listed. This excerpt belongs to a sample that is enriched for actives. Values without a mark were called inactive. Calls come from the whole dose curve; as a rule, active = well fitted inhibition curve with a large enough effect; inconclusive = small, poorly fitted or top-dose-only effect; inactive = no such curve, though single readings can be large or run the other way.
% is set by controls: 0 for no effect and ±100 for the full control effect; potency is the fitted concentration of half-maximal effect.

This assay deals with Histone-lysine N-methyltransferase EHMT2 (Homo sapiens) (UniProt Q96KQ7). Kind of assay: qHTS Assay for Inhibitors of Histone Lysine Methyltransferase G9a. Note: nearly all actives have a fitted effect of over 75% in size. The following applies: G9a H3K9 monomethylation, AlphaScreen, 2 h; series mostly up to 59 µM; activity, negative = inhibition: at the top concentration. Summed up: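 Signal arises when biotinylated H3K9 peptide, once monomethylated, bridges streptavidin donor and antibody-captured acceptor beads. Enzyme at 20 nM was preincubated 15 min with test compounds; peptide 500 nM and SAM 20 uM then reacted for 2 h.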
Chain of Histone-lysine N-methyltransferase EHMT2 (Homo sapiens) (Q96KQ7 913-1193 limits assumed): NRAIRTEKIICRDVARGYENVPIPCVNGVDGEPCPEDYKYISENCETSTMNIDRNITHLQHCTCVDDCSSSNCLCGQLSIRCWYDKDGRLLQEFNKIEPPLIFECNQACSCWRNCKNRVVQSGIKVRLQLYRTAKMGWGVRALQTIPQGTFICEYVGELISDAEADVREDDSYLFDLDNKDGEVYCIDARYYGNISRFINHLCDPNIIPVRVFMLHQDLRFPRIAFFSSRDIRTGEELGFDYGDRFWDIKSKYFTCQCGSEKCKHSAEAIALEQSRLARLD
In general terms: In qHTS, concentration-response curves come from the screen itself.
As to `Cc1nc(-c2ccccc2)sc1-c1nc(-c2ccccc2)ncc1S(=O)(=O)c1ccccc1`, the activity, negative = inhibition was -34.6% [at 102 µM].
The same measure, in the same setting: under `COc1ccc(CCNc2ncnc3c2cnn3-c2ccc(C)cc2)cc1` stands 5.54%.
With `COc1ccccc1N1CCN(CCN2C(=O)c3ccccc3C(C)(C)C2=O)CC1`, the “activity, negative = inhibition” value is 4.6%.
For the molecule `CCOc1ccc(-n2c(SCC(=O)Nc3ccc(OC)cc3)nc3sc4c(c3c2=O)CCN(C)C4)cc1`, the Potency is 39.8 µM (active).
In the case of `CNC(=S)NNC(=O)c1oc2nc(-c3ccccc3)cc(-c3ccco3)c2c1N`, the Potency was 10 µM (active).
Turning to `O=C(CCC(=O)c1cccs1)NC1CCCCCC1`, the activity, negative = inhibition is -16.9% [at 102 µM].
As to `Cc1cccc(NC(=O)c2ccc(F)c(S(=O)(=O)N(C)C3CCCCC3)c2)c1`, the “activity, negative = inhibition” value is 11.7%.
On the same count and under the same terms, then `C=CCNC(=S)N1CCc2[nH]c3ccccc3c2C1`, with 0.317% [at 102 µM].
Still for that read-out and setting: then `CC(C)N1C(=O)C2C(C(=O)NC3CCCCC3)C3C=CC2(O3)C1C(=O)NC1CCCC1` (centres undefined), with -8.2%.
On the same count and under the same terms, then `COc1ccc(NC(=O)C(=O)NCC(=O)Nc2cccc(C(F)(F)F)c2)cc1`, with 2.22% [at 102 µM].
Consider `O=C(OCc1cc(=O)n2ccsc2n1)C1(c2ccc(Cl)cc2)CC1`, for which the “activity, negative = inhibition” value is 2.61% [at 12.7 µM].
For the molecule `CCCNC(=O)c1ccc2c(c1)ncn2-c1ccc(C)cc1C`, the “activity, negative = inhibition” value was -1.33%.
On the same count and under the same terms, then `Cc1ccc(Cl)cc1NC(=O)CSc1nccn1C`, with -2.21%.
On to `Cc1cc2ccccc2n1CCNC(=O)c1ccc(F)cc1`, for which the “activity, negative = inhibition” value was -17.6%.
Still for that read-out and setting: then `O=C(CN1CCN(S(=O)(=O)c2ccc(Cl)s2)CC1)N1CCCCC1`, with 18.1% [at 2.33 µM]; and `CC(C)CCN1CCC(C)(NC(=O)c2ccccc2)C1=O` (centres undefined), with -0.393% [at 0.501 µM].
On the same count and under the same terms, under `CCc1noc(C)c1C(=O)Nc1nc2ccc(OC)cc2s1` stands -2.24% [at 12.7 µM].
Turning to `Cc1ccc(NS(=O)(=O)c2ccc3c(c2)CC(=O)N3)cc1Cl`, the “activity, negative = inhibition” value is -0.894% [at 12.7 µM].
For `CC(C#N)(NC(=O)CN1CCN(S(=O)(=O)c2cc(C(F)(F)F)ccc2Cl)CC1)C1CC1` (centres undefined), the activity, negative = inhibition was -20.4% [at 102 µM].
As to `FC(F)(F)C1CCCN(c2nsc3ccccc23)C1` (centres undefined), the Potency is 1.12 µM (active).
With `O=C(CSc1nnc(-c2ccccc2F)o1)Nc1cccc(C(F)(F)F)c1`, the “activity, negative = inhibition” value is -0.739%.
On the same count and under the same terms, then `COc1ccc(NS(=O)(=O)c2ccc(NC(=S)NC(=O)CC(C)C)cc2)cc1`, with -29.8% [at 12.7 µM].
For `COc1cccc(C(=O)NNC(=O)c2ccccc2Br)c1`, the “activity, negative = inhibition” value is 2.81% [at 102 µM].
With `COC(=O)c1ccc(OC)c(Cn2c(=O)n(Cc3ccccc3)c(=O)c3c2c2cc(OC)ccc2n3C)c1`, the “activity, negative = inhibition” value is 3.08%.
Same read-out and setting: under `CCC(CC)c1nnc(NC(=O)/C=C/c2ccco2)s1` stands 11.7%; under `O=C(Cn1c(-c2cccs2)cc2ccccc21)NCCc1ccc(Cl)cc1`, 8.69%.
On to `CCN1CCN(C(=O)N(Cc2ccc(Cl)cc2)S(=O)(=O)c2ccc(C)cc2)CC1`, for which the “activity, negative = inhibition” value was 19.8% [at 2.33 µM].
Turning to `COc1ccccc1C(=O)NC(=S)Nc1ccccc1N1CCCCC1`, the “activity, negative = inhibition” value was 5.98% [at 102 µM].
Consider `COc1ccc2[nH]c(C(=O)N3CCN(C)CC3)c(C)c2c1`, for which the “activity, negative = inhibition” value was 18.9% [at 102 µM].
On the same count and under the same terms, then `O=C(CN1C(=O)NC2(CCOc3ccccc32)C1=O)NCc1ccc(F)cc1` (centres undefined), with 28.5% [at 12.7 µM]; and `O=C(NC(Cc1ccccc1)C(=O)N1CCCC(C(F)(F)F)C1)c1ccccc1` (centres undefined), with -2.41% [at 102 µM].
The same measure, in the same setting: under `O=C(NCc1ccc2c(c1)CCN2C(=O)c1ccccc1)Nc1cc(F)ccc1F` stands -15.2%; under `COc1ccc(OC)c(CNC(=O)CN2C(=O)CCn3nc(-c4cn(C)c5ccccc45)cc32)c1`, -26.2%; under `Cc1ccc2nnn(Cc3cccc(C(C)(C)C)c3O)c2c1`, 15.4% [at 2.33 µM].
On the same count and under the same terms, then `CCOC(=O)c1ccc(NC(=O)Cn2cc(S(=O)(=O)Cc3ccccc3F)c3ccccc32)cc1`, with -3.92%.
With `O=C(COC(=O)C1(c2ccc(F)cc2)CCCC1)N1CCNC1=O`, the “activity, negative = inhibition” value was 19.8% [at 12.7 µM].
On the same count and under the same terms, then `COc1ccc(CNC(=O)COCc2cc(-c3cccs3)on2)cc1OC`, with -9.69%.
On to `COC(=O)c1ccccc1SC1CC(=O)N(c2cccc(C)c2)C1=O` (centres undefined), for which the Potency was 44.7 µM (active).
As for `C=CCNC(=S)NNC(=O)c1cc(Cl)ccc1OC`, the activity, negative = inhibition is 9.14% [at 102 µM].
Take `Brc1ccccc1C1Nc2cccc3cccc(c23)N1`: the Potency was 44.7 µM (active).
Take `N#Cc1c(-c2ccccc2)cc(-c2ccccc2)nc1SCC(=O)O`: the Potency was 11.2 µM (active).
In the case of `Cc1cccc(OCC(=O)NC2CC(C)(C)NC(C)(C)C2)c1`, the “activity, negative = inhibition” value is 5.25% [at 102 µM].
Turning to `Cc1ccc(/C([O-])=C(/C(=S)NCc2ccco2)[n+]2ccccc2)cc1[N+](=O)[O-]`, the Potency was 39.8 µM (active).
Consider `COc1ccc(-c2cn3c(n2)sc2cc(C(=O)Nc4ccccc4F)ccc23)cc1`, for which the “activity, negative = inhibition” value is 5.43%.
Still for that read-out and setting: then `COc1ccccc1CNC(=O)CCn1c(=O)c2ccccc2n(CC(=O)Nc2ccc(Br)cc2F)c1=O`, with -30.5%.
`COc1ccc(C(CNC(=O)c2ccc(S(=O)(=O)Nc3ccccc3C)cc2)N2CCOCC2)cc1` (centres undefined): the “activity, negative = inhibition” value was 19% [at 2.33 µM].
As to `O=C(Oc1ccc(C(=S)N2CCOCC2)cc1)c1ccc(F)cc1`, the Potency was 35.5 µM (active).
Consider `CCc1nnc(NC(=O)/C=C/c2ccc(C)o2)s1`, for which the “activity, negative = inhibition” value was -7.08%.
Consider `CSc1ccc(/C=N/N2CCN(Cc3ccccc3Cl)CC2)cc1`, for which the Potency was 14.1 µM (active).
